According to PubChem BioAssay:

target: Voltage-gated potassium channel subunit beta-2 (Rattus norvegicus) (UniProt P62483); assay: KvBeta positive modulators, primary screen, biochemical, NADPH fluorescence (AID 623); details: Recombinant KvBeta, NADPH fluorescence decrease slope, 10 min; at 10 µM; stronger effect = lower value;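 note: fluorescence intensity change per second fitted from 20 to 320 s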
Sequence (P62483 whole entry, looked up): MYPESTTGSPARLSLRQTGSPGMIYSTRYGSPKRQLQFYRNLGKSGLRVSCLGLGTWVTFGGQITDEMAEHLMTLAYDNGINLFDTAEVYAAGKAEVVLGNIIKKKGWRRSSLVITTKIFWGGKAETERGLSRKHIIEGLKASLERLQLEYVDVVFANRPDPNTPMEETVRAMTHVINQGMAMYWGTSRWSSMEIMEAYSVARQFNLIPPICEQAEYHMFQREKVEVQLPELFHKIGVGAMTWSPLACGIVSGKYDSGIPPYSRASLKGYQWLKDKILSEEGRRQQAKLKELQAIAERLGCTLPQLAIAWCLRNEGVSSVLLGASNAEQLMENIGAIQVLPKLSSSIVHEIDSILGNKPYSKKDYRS

NADPH fluorescence slope, inactive:
COc1cccc(C2=NOC(C(=O)Nc3cc(C)nn3-c3ccccc3)C2)c1OC (stereo not given) -5.4e-05, O=C(O)C1CCCN1c1ncnc2c1oc1ccccc12 (stereo not given) -1.8e-05, Cc1ccc(OC(=O)CCC(=O)OCCCC(F)(F)C(F)(F)F)cc1 -5.9e-05, O=S(=O)(c1cccc(S(=O)(=O)N2CCC(N3CCCCC3)CC2)c1)N1CCOCC1 -1.3e-06, CNc1ccc(C(O)(C(F)(F)F)C(F)(F)F)cc1C(O)(C(F)(F)F)C(F)(F)F -4.4e-05, Cc1cc(C)n2nc(SCc3nc4ccccc4[nH]3)nc2n1 8.8e-06, Cc1cccc(C(=O)N(C)c2nnc(-c3ccncc3)s2)c1 9.6e-06, CCOC(=O)c1c(C)n(C)c2c(C)cc(O)c(OC(C)=O)c12 -7.1e-06, C=CCOC(=O)C1=C(C)NC(=O)NC1c1cn(-c2ccccc2)nc1-c1cccs1 (stereo not given) -5.4e-05, CCOc1ccccc1NC(=O)C1CCCN(S(=O)(=O)c2cccc3cccnc23)C1 (stereo not given) -3.3e-05, CCOc1ccccc1Nc1nnc(SCC(=O)N2CCCC2)s1 1.4e-05, COC(=O)/C=c1\sc2ncnn2c1=O -1.3e-05, CN(C)CCNc1oc(-c2ccccc2F)nc1C#N 9.2e-06, O=C(C1CCN(c2nnc(-n3cccc3)s2)CC1)N1CCN(Cc2ccc3c(c2)OCO3)CC1 -2e-05, COc1ccccc1NC(=O)C1(C)Cc2ccccc2C(=O)O1 (stereo not given) -3.4e-05
